Hit rate of the full screen: of about 16,000 compounds, about 2,600 (16%) were called active. Roughly 20% stayed inconclusive and do not appear here. Only a sample is shown. Values without a mark were called inactive. Calls come from the whole dose curve; as a rule, active = well fitted curve in the direction sought with a large enough effect; inconclusive = small, poorly fitted or top-dose-only effect, or effect the other way; inactive = no such curve, though single readings can be large or run the other way.
% is set by controls: 0 for no effect and ±100 for the full control effect.

Sequence of Cytochrome P450 2D6 (Homo sapiens) (P10635 whole entry, looked up): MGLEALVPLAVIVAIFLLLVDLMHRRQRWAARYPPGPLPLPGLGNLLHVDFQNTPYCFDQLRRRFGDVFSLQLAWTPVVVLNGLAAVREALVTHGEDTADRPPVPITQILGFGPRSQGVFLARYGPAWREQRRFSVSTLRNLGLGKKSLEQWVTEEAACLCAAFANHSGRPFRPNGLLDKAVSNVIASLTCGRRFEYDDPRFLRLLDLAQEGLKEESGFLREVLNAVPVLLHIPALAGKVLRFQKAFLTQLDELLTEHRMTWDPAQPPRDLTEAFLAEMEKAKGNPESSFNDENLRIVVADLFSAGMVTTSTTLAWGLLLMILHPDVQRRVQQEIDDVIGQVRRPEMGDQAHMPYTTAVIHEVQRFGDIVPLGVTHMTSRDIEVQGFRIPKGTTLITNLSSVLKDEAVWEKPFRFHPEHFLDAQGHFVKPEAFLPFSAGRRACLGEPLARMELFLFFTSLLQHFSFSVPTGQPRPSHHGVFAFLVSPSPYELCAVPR

This experiment addresses Cytochrome P450 2D6 (Homo sapiens) (UniProt P10635). Briefly: Cytochrome panel assay with activity outcomes. The conditions noted are these: recombinant CYP, pro-luciferin dealkylation, luminescence, p450-cyp2d6; series mostly up to 57.1 µM.
For `CCCCCCCCCCCCCCCCCCOC[C@@H](COP(=O)([O-])OCC[N+](C)(C)C)OC`, the AC50 result was “inactive”.

Consider `Cc1nn2c(NCC(C)C)c3c(nc2c1-c1ccccc1)CCC3`, for which the AC50 result is “inactive”.

For `Cc1cccc(N2CCN(CC(=O)Nc3ccc(-n4cnnn4)cc3)CC2)c1C`, the AC50 result was “inactive”.

For the compound `c1ncc(-c2ccc3c(c2)OCO3)c(NCCc2cnc[nH]2)n1`, the half-maximal activity concentration (AC50) is 2.51 µM (active).

Take `O=C(COc1cccc2ccccc12)N1c2ccccc2CCc2ccccc21`: the AC50 entry was “inactive”.

Regarding `COC(=O)C(C)(C(=O)OC)c1ccc([N+](=O)[O-])cn1`, the AC50 result is “inactive”.

`CC1CCCCN1c1nc(-c2ccncc2)nc2ccccc12` (centres undefined): the concentration at half-maximal activity (AC50) was 7.94 µM (active).

In the case of `O=C(Nc1ccccc1)N1CCC2(CC1)CCN(C(=O)c1csnn1)CC2`, the AC50 entry is “inactive”.

Consider `Cc1ccc(NC(=O)/C(=C\c2cccc([N+](=O)[O-])c2)NC(=O)c2cccs2)cc1`, for which the AC50 result is “inactive”.

With `C[C@@H](C(=O)Nc1ccc2ccccc2c1)[C@@H]1C[C@@]1(C)[C@@H](N)c1ccccc1`, the AC50 is 12.6 µM (active).

As for `CSc1nc(Sc2cccc(Cl)c2)c2ccccc2n1`, the AC50 entry was “inactive”.

`CO[C@H]1OC[C@@]2(C)[C@@H]3C4=C(CN2C(=O)OC(C)(C)C)[C@H](C)[C@H](CO)[C@H](CO)[C@H]4CC[C@H]13`: the AC50 entry is “inactive”.

`Nc1cc2c(nc3c4ccccc4c(N)cc3[n+]2-c2cccc3ccccc23)c2ccccc12` (tested in a mixture with another compound): the AC50 is 1.58 µM (active).

For `Cc1cccc(C)c1OC1(c2ccccc2)OC(=O)c2ccccc21` (centres undefined), the AC50 entry is “inactive”.

Take `Cc1nnc(SCC(=O)NCC2CCCCC2)n(N)c1=O`: the AC50 entry was “inactive”.

Regarding `O=C(c1cc2sccc2n1Cc1ccccc1)N1CCN(c2nc3ccccc3s2)CC1`, the AC50 result was “inactive”.

With `COc1cc(/C=N/O)cc(Br)c1OCc1cccc(Cl)c1`, the AC50 entry was “inactive”.

Take `C#CCCCO/N=C1/C[C@@H](O)[C@@H](O)[C@@H]2[C@@H]3C(=O)N(C[C@@H]4CCCO4)C(=O)[C@H]3CC[C@H]12`: the activity, negative = inhibition was -7.06% [at 11.4 µM].

With `Cc1cccc(CNc2ncncc2-c2cccc(NS(C)(=O)=O)c2)c1`, the concentration at half-maximal activity (AC50) is 20 µM (active).

For `COc1cc(CNCc2cccs2)cc(Br)c1OC`, the AC50 was 0.0562 µM (active).

`CN(C)c1ncc2nc(-c3cc(F)cc(F)c3)c(=O)n(C[C@H]3CCCO3)c2n1`: the AC50 result is “inactive”.

Take `CCCCCCCCCCCCCCCCCCc1ccc(C(=O)/C=C\C(=O)O)cc1`: the AC50 result is “inactive”.

On to `CC(C)CC(C(=O)NCC1CCCO1)N(C(=O)Cn1nnc(-c2ccc(F)cc2)n1)c1cccc(C(F)(F)F)c1` (centres undefined), for which the concentration at half-maximal activity (AC50) was 12.6 µM (active).

With `COc1ccccc1OC[C@H](O)COC(N)=O`, the AC50 result was “inactive”.

As for `COc1ccc(C2C(C#N)=C(N)N(Nc3ccccc3)C3=C2C(=O)CC(C)(C)C3)cc1C` (centres undefined), the AC50 result is “inactive”.

For `O=c1ccc(Oc2nc(N3CCOCC3)nc(N3CCOCC3)n2)n[nH]1`, the AC50 entry was “inactive”.

Consider `Cc1nc2c(C)cccn2c1/C(O)=C1\C(=O)C(=O)N(CCN2CCOCC2)C1c1cccs1` (centres undefined), for which the AC50 result was “inactive”.

Regarding `O=S(=O)(c1cnccc1N1CCN(CCO)CC1)N1CCCC1`, the activity, negative = inhibition is 10% [at 11.4 µM].

On to `CC(=O)N1CCC[C@@]2(CCN(c3ccccc3)C2)C1`, for which the AC50 entry is “inactive”.

Regarding `CC(C)(C)NCC[C@@H](O)c1cc(C(F)(F)F)nc2c(C(F)(F)F)cccc12`, the concentration at half-maximal activity (AC50) was 0.316 µM (active).

As to `NCCNC(=S)S`, the activity, negative = inhibition is -18.7% [at 11.4 µM].

Regarding `O=C(NC(NCc1ccccc1)C(Cl)(Cl)Cl)c1cccnc1` (centres undefined), the AC50 entry is “inactive”.

Regarding `COC(=O)C1(CC(C)C)C=C2C(=C(c3ccccc3)C(=O)C2C)CN1` (centres undefined), the AC50 result is “inactive”.

For `C=CCn1cc(/C=N\NC(=O)c2cc3c(ccc4ccccc43)o2)c2ccccc21`, the AC50 entry was “inactive”.

For `Cc1oc(-c2ccccc2)cc1C(=O)Nc1ccc(N(C)C)cc1`, the AC50 is 7.94 µM (active).

For `Cn1c(=O)cc(SCC(=O)NCCN2CCN(c3ccccc3F)CC2)c2cc(Cl)ccc21`, the AC50 is 14.1 µM (active).

Take `CCCCn1nc2cc(C(=O)NCC3CC3)ccc2c1OCC`: the AC50 result is “inactive”.

Turning to `COC(=O)c1[nH]c(C)c(/C(O)=C2\C(=O)C(=O)N(CCN(C)C)C2c2cccs2)c1C` (centres undefined), the AC50 result is “inactive”.

`O=C1CSC(c2ccccc2F)N1c1cc(Cl)ccc1O` (centres undefined): the AC50 is 31.6 µM (active).

As for `CN(C)Cc1ccccc1-c1nc(NCc2ccccc2)c2ccccc2n1`, the concentration at half-maximal activity (AC50) is 20 µM (active).

`C/C(CCN1CCc2nc(-c3ccccc3)c(-c3ccccc3)cc2C1)=N\OC[C@@H](O)COCc1ccco1`: the activity, negative = inhibition was 7.77% [at 11.4 µM].

Turning to `N=C1SCC(=O)N1c1nc(-c2ccccc2)cs1`, the AC50 result is “inactive”.

On to `COc1ccccc1Cn1c(=S)[nH]c2cc(C(=O)N3CCN(C)CC3)ccc2c1=O`, for which the AC50 entry was “inactive”.

Regarding `COc1cccc(Sc2cc(N3CCOCC3)nc(-c3ccccc3)n2)c1`, the AC50 result was “inactive”.

As for `COc1ccc(S(=O)(=O)N(CC(=O)N2CCCC2)Cc2ccccc2)cc1`, the AC50 result was “inactive”.

As for `COc1ccc(-n2c(=O)cnc3cnc(N(C)C)nc32)cc1`, the AC50 result was “inactive”.

For `CCOc1ccc(CC(=O)Nc2sc(Cc3ccccc3)c(C)c2C(N)=O)cc1OCC`, the AC50 entry was “inactive”.

Regarding `O=C(Nc1nc2ccccc2n1CCN1CCCCC1)C1CCCCC1`, the AC50 is 4.47 µM (active).

As for `O=C(CCc1ccccc1)NCc1cccnc1`, the AC50 result is “inactive”.

Regarding `CCOC(=O)Nc1ccc2c(c1)N(C(=O)CCN1CCOCC1)c1ccccc1S2`, the AC50 entry was “inactive”.

As for `O=C1C(Cl)=C(Nc2ccc(S(=O)(=O)Nc3ccccn3)cc2)C(=O)c2ccccc21`, the half-maximal activity concentration (AC50) is 3.16 µM (active).

As for `Brc1ccc(-c2csc(N3CCC(c4ccccc4)C3)n2)cc1` (centres undefined), the AC50 result is “inactive”.

Consider `Cc1cccc(Oc2ncnc3onc(C)c23)c1C`, for which the AC50 result was “inactive”.

With `COc1ccc(-c2nc3cnc(Nc4ccccc4)nc3n(Cc3cccs3)c2=O)cc1`, the AC50 entry is “inactive”.

In the case of `CCC(C)NC(=O)C1c2cc(OC)c(OC)cc2C(=O)N(C)C1c1cccs1` (centres undefined), the AC50 entry was “inactive”.

Consider `CC1=NN(c2ccc(S(=O)(=O)O)cc2)C(=O)/C1=C\c1ccc(Cl)cc1`, for which the activity, negative = inhibition is 5.53% [at 11.4 µM].

In the case of `C=CCSc1nc2ccccc2c(=O)n1Cc1ccco1`, the activity, negative = inhibition was -11.2% [at 11.4 µM].

`CC1(C)CC(=O)c2cn3ncnc3nc2C1`: the AC50 result was “inactive”.

Take `CC(C)(C)C(=O)NC(c1ccc(Cl)cc1)[C@]1(C)C[C@H]1C1CCCCC1` (some centres undefined): the AC50 result was “inactive”.

Take `CC(=O)N1CC(=O)N(OCc2ccccc2)C1c1ccc(Cl)cc1Cl` (centres undefined): the AC50 entry was “inactive”.

For `COc1cc(OC)c(C2C(C(=O)Nc3ccc(C)cc3C)=C(C)Nc3ncnn32)cc1OC` (centres undefined), the AC50 entry was “inactive”.

With `O=c1c(-c2ccccc2)nc2cnc(N3CCNCC3)nc2n1-c1ccccc1`, the AC50 entry is “inactive”.

With `O=C(Nc1ccccc1)N1CCC2(CC1)CCN(C(=O)c1ccco1)CC2`, the AC50 result is “inactive”.

In the case of `COc1ccc(CNC(=O)/C=C/c2ccc(OCCCF)cc2)cc1`, the AC50 entry was “inactive”.

(Values after PubChem BioAssay AID1851 (National Center for Advancing Translational Sciences (NCATS), 2009).)
